# The supplement of paper PMC4466140
# Tests used:
# Test in all cases: SPOT peptide array binding signal intensity (averaged, normalized) (arbitrary units (background-subtracted, floor 0; scale differs between SH3 domains)); higher = stronger binding of the SH3 domain to the peptide
# [1] = target: AgAbp1
# In short: (§1)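 SH3 domains from four yeast species were expressed as GST fusions in E. coli BL21(DE3) and purified on glutathione Sepharose. Each was incubated at 10 μg/ml overnight at 4°C in TBS-based blocking buffer on cellulose membranes bearing synthetic 15-mer peptides, in which serines replaced cysteines. Bound protein was detected with anti-GST antibody, an HRP anti-mouse secondary and luminol, then imaged and quantified with Genespotter. The binding signal is the normalized, background-subtracted spot intensity averaged over replicates, in arbitrary units that are not the same from one domain to another.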
# [2] = target: AgBbc1
# In short: as §1
# [3] = target: AgBem1-D1
# In short: as §1
# [4] = target: AgBzz1-D1
# In short: as §1
# [5] = target: AgBzz1-D2
# In short: as §1
# [6] = target: AgCyk3
# In short: as §1
# [7] = target: AgFus1
# In short: as §1
# [8] = target: AgHof1
# In short: as §1
# [9] = target: AgHse1
# In short: as §1
# [10] = target: AgLsb1
# In short: as §1
# [11] = target: AgLsb4
# In short: as §1
# [12] = target: AgMyo5
# In short: as §1
# [13] = target: AgNbp2
# In short: as §1
# [14] = target: AgRvs167
# In short: as §1
# [15] = target: AgSho1
# In short: as §1
# [16] = target: AgSla1-D1-D2
# In short: as §1
# [17] = target: AgSla1-D3
# In short: as §1
# [18] = target: CaAbp1-D1
# In short: as §1
# [19] = target: CaAbp1-D2
# In short: as §1
# [20] = target: CaBbc1
# In short: as §1
# [21] = target: CaBem1-D1
# In short: as §1
# [22] = target: CaBzz1-D1
# In short: as §1
# [23] = target: CaBzz1-D2
# In short: as §1
# [24] = target: CaCyk3
# In short: as §1
# [25] = target: CaFus1
# In short: as §1
# [26] = target: CaHof1
# In short: as §1
# [27] = target: CaHse1
# In short: as §1
# [28] = target: CaLsb1
# In short: as §1
# [29] = target: CaLsb4
# In short: as §1
# [30] = target: CaMyo5
# In short: as §1
# [31] = target: CaNbp2
# In short: as §1
# [32] = target: CaRvs167
# In short: as §1
# [33] = target: CaRvs167-3
# In short: as §1
# [34] = target: CaSho1
# In short: as §1
# [35] = target: CaSla1-D1-D2
# In short: as §1
# [36] = target: CaSla1-D3
# In short: as §1
# [37] = target: ScAbp1
# In short: as §1
# [38] = target: ScBbc1
# In short: as §1
# [39] = target: ScBem1-D1
# In short: as §1
# [40] = target: ScBzz1-D1
# In short: as §1
# [41] = target: ScBzz1-D2
# In short: as §1
# [42] = target: ScCyk3
# In short: as §1
# [43] = target: ScFus1
# In short: as §1
# [44] = target: ScHof1
# In short: as §1
# [45] = target: ScHse1
# In short: as §1
# [46] = target: ScLsb1
# In short: as §1
# [47] = target: ScLsb2
# In short: as §1
# [48] = target: ScLsb3
# In short: as §1
# [49] = target: ScLsb4
# In short: as §1
# [50] = target: ScMyo3
# In short: as §1
# [51] = target: ScMyo5
# In short: as §1
# [52] = target: ScNbp2
# In short: as §1
# [53] = target: ScPex13
# In short: as §1
# [54] = target: ScRvs167
# In short: as §1
# [55] = target: ScSho1
# In short: as §1
# [56] = target: ScSla1-D1-D2
# In short: as §1
# [57] = target: ScSla1-D3
# In short: as §1
# [58] = target: SpAbp1-D1
# In short: as §1
# [59] = target: SpBbc1
# In short: as §1
# [60] = target: SpBzz1-D1
# In short: as §1
# [61] = target: SpBzz1-D2
# In short: as §1
# [62] = target: SpCyk3
# In short: as §1
# [63] = target: SpHof1
# In short: as §1
# [64] = target: SpHof1-2
# In short: as §1
# [65] = target: SpHof1-3
# In short: as §1
# [66] = target: SpHse1
# In short: as §1
# [67] = target: SpLsb1
# In short: as §1
# [68] = target: SpLsb4
# In short: as §1
# [69] = target: SpMyo1
# In short: as §1
# [70] = target: SpNbp2
# In short: as §1
# [71] = target: SpPex13
# In short: as §1
# [72] = target: SpRvs167
# In short: as §1
# [73] = target: SpSla1-D1-D2
# In short: as §1
# [74] = target: SpSla1-D3
# In short: as §1
binder,measurement,setting,value
DTFLPPPPPPPSNFE,SPOT peptide array binding signal intensity,[1],2
same,SPOT peptide array binding signal intensity,[2],≤ 0
same,SPOT peptide array binding signal intensity,[3],≤ 0
same,SPOT peptide array binding signal intensity,[4],≤ 0
same,SPOT peptide array binding signal intensity,[5],≤ 0
same,SPOT peptide array binding signal intensity,[6],1
same,SPOT peptide array binding signal intensity,[7],≤ 0
same,SPOT peptide array binding signal intensity,[8],23.5
same,SPOT peptide array binding signal intensity,[9],4.5
same,SPOT peptide array binding signal intensity,[10],≤ 0
same,SPOT peptide array binding signal intensity,[11],≤ 0
same,SPOT peptide array binding signal intensity,[12],1100
same,SPOT peptide array binding signal intensity,[13],≤ 0
same,SPOT peptide array binding signal intensity,[14],1.33
same,SPOT peptide array binding signal intensity,[15],≤ 0
same,SPOT peptide array binding signal intensity,[16],≤ 0
same,SPOT peptide array binding signal intensity,[17],0.5
same,SPOT peptide array binding signal intensity,[18],≤ 0
same,SPOT peptide array binding signal intensity,[19],≤ 0
same,SPOT peptide array binding signal intensity,[20],≤ 0
same,SPOT peptide array binding signal intensity,[21],≤ 0
same,SPOT peptide array binding signal intensity,[22],108
same,SPOT peptide array binding signal intensity,[23],11.8
same,SPOT peptide array binding signal intensity,[24],≤ 0
same,SPOT peptide array binding signal intensity,[25],≤ 0
same,SPOT peptide array binding signal intensity,[26],≤ 0
same,SPOT peptide array binding signal intensity,[27],3.25
same,SPOT peptide array binding signal intensity,[28],≤ 0
same,SPOT peptide array binding signal intensity,[29],≤ 0
same,SPOT peptide array binding signal intensity,[30],11.5
TTNRGPPPLPPRANV,SPOT peptide array binding signal intensity,[1],2
same,SPOT peptide array binding signal intensity,[2],301
same,SPOT peptide array binding signal intensity,[3],53.5
same,SPOT peptide array binding signal intensity,[4],385
same,SPOT peptide array binding signal intensity,[5],144
same,SPOT peptide array binding signal intensity,[6],6
same,SPOT peptide array binding signal intensity,[7],≤ 0
same,SPOT peptide array binding signal intensity,[8],398
same,SPOT peptide array binding signal intensity,[9],35.5
same,SPOT peptide array binding signal intensity,[10],513
same,SPOT peptide array binding signal intensity,[11],4310
same,SPOT peptide array binding signal intensity,[12],394
same,SPOT peptide array binding signal intensity,[13],4.5
same,SPOT peptide array binding signal intensity,[14],1710
same,SPOT peptide array binding signal intensity,[15],≤ 0
same,SPOT peptide array binding signal intensity,[16],≤ 0
same,SPOT peptide array binding signal intensity,[17],4
same,SPOT peptide array binding signal intensity,[18],19
same,SPOT peptide array binding signal intensity,[19],≤ 0
same,SPOT peptide array binding signal intensity,[20],590
same,SPOT peptide array binding signal intensity,[21],28
same,SPOT peptide array binding signal intensity,[22],6090
same,SPOT peptide array binding signal intensity,[23],2120
same,SPOT peptide array binding signal intensity,[24],10.5
same,SPOT peptide array binding signal intensity,[25],22.5
same,SPOT peptide array binding signal intensity,[26],101
same,SPOT peptide array binding signal intensity,[27],73
same,SPOT peptide array binding signal intensity,[28],9
same,SPOT peptide array binding signal intensity,[29],4530
same,SPOT peptide array binding signal intensity,[30],6.25
same,SPOT peptide array binding signal intensity,[31],35
same,SPOT peptide array binding signal intensity,[32],1980
same,SPOT peptide array binding signal intensity,[33],≤ 0
same,SPOT peptide array binding signal intensity,[34],0.5
same,SPOT peptide array binding signal intensity,[35],436
same,SPOT peptide array binding signal intensity,[36],1.5
same,SPOT peptide array binding signal intensity,[37],12
same,SPOT peptide array binding signal intensity,[38],74
same,SPOT peptide array binding signal intensity,[39],6
same,SPOT peptide array binding signal intensity,[40],144
same,SPOT peptide array binding signal intensity,[41],8
same,SPOT peptide array binding signal intensity,[42],1
same,SPOT peptide array binding signal intensity,[43],≤ 0
same,SPOT peptide array binding signal intensity,[44],272
same,SPOT peptide array binding signal intensity,[45],21.5
same,SPOT peptide array binding signal intensity,[46],576
same,SPOT peptide array binding signal intensity,[47],583
same,SPOT peptide array binding signal intensity,[48],6820
same,SPOT peptide array binding signal intensity,[49],3960
same,SPOT peptide array binding signal intensity,[50],492
same,SPOT peptide array binding signal intensity,[51],277
same,SPOT peptide array binding signal intensity,[52],43
same,SPOT peptide array binding signal intensity,[53],2050
same,SPOT peptide array binding signal intensity,[54],2870
same,SPOT peptide array binding signal intensity,[55],128
same,SPOT peptide array binding signal intensity,[56],255
same,SPOT peptide array binding signal intensity,[57],15.2
same,SPOT peptide array binding signal intensity,[58],41.5
same,SPOT peptide array binding signal intensity,[59],106
same,SPOT peptide array binding signal intensity,[60],3230
same,SPOT peptide array binding signal intensity,[61],11
same,SPOT peptide array binding signal intensity,[62],16
same,SPOT peptide array binding signal intensity,[63],15.2
same,SPOT peptide array binding signal intensity,[64],42.8
same,SPOT peptide array binding signal intensity,[65],344
same,SPOT peptide array binding signal intensity,[66],≤ 0
same,SPOT peptide array binding signal intensity,[67],1680
same,SPOT peptide array binding signal intensity,[68],4080
same,SPOT peptide array binding signal intensity,[69],853
same,SPOT peptide array binding signal intensity,[70],≤ 0
same,SPOT peptide array binding signal intensity,[71],7
same,SPOT peptide array binding signal intensity,[72],2550
same,SPOT peptide array binding signal intensity,[73],1
same,SPOT peptide array binding signal intensity,[74],≤ 0
